Screening results deposited in PubChem BioAssay by several laboratories.
This is a sample that favours compounds with a hit; in the whole collection about 4.8% have one here.
tim10-1 inh: tim10-1 yeast growth inhibition; S. cerevisiae tim10-1 ts strain growth, BacTiter-Glo, 24 h; hit rate 2.2% among 330,000; inhibition, % at 20 µM;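 active means inhibition of at least 40%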;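 further: mutant grown at 25 °C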
SKKanGAS inh: SKKanGAS growth inhibition. AID 1662. S. pyogenes SKKanGAS, kanamycin growth, BacTiter-Glo, 6 h. inhibition, % at 7.5 µM. hit rate 1.3% among 300,000;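 active means mean replicate score, as percent of positive control median, at least 50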;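 further: strain carries kanamycin resistance gene driven by streptokinase promoter and grows in 40 µg/ml kanamycin; loss of luminescence reflects streptokinase promoter inhibition or plain growth inhibition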
TIM10 inh: growth inhibitors of TIM10 yeast strain | S. cerevisiae TIM10 strain growth, BacTiter-Glo luminescence, 24 h | inhibition, % at 10 µM | hit rate 1.4% among 330,000;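 active means inhibition of 40% or more at the single tested concentration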;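 further: wild-type TIM10 isogenic control strain grown at permissive 25 °C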
PfHsp90 yeast 2: growth inhibition of yeast expressing Plasmodium Hsp90; inhibition, % at 9.4 µM; S. cerevisiae expressing PfHsp90, BacTiter-Glo ATP, 48 h; yeast lacking PDR1 and PDR3 efflux regulators; hit rate 0.32% among 310,000;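 active means every replicate shows inhibition above about 80%, whatever the replicate mean, limit read from the data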
tim23-1 inh: tim23-1 yeast growth inhibition | S. cerevisiae tim23-1 growth, BacTiter-Glo luminescence, 24 h | inhibition, % at 20 µM | hit rate 1.3% among 330,000 | AID 463212;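 active means growth inhibition of the mutant yeast at or above 50%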;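 further: temperature-sensitive mutant grown at 25 °C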
NALP1 yeast inh: NALP1 inhibition; hit rate 0.61% among 280,000; S. cerevisiae NALP1/ASC/caspase-1 growth, X-gal OD620, 72 h; inhibition, % at 10 µM; in the data active means inhibition mostly above about 24%, no sharp cut-off; inactive means mostly below about 32%
tim10-1 confirm: confirmation of tim10-1 mutant yeast growth inhibitors; shares compounds with tim10-1 inh; S. cerevisiae tim10-1 ts strain growth, BacTiter-Glo, 24 h; inhibition, % at 20 µM; hit rate 56% among 7,400; AID 463213;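 active means inhibition of yeast growth at or above a set limit in either of two repeat tests at 20 µM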;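 further: tim10-1 mutant grown at permissive 25 °C to find synthetic lethal compounds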
tim10 confirm: TIM10 yeast growth inhibition, confirmed; shares compounds with TIM10 inh; S. cerevisiae tim10 strain growth, BacTiter-Glo luminescence, 24 h; inhibition, % at 10 µM; hit rate 63% among 4,600; AID 463215;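 active means inhibition of yeast growth at or above a set limit in either of two replicates at 10 µM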; further: this counterscreen used the strain with wild-type TIM10
Large screens that a line does not name were inactive (follow-up assays come after a bar, where shown).

CCOC(=O)/C=C/C(=O)OCC(=O)Nc1ccc(OC)c(Cl)c1	tim10-1 inh 53.4, TIM10 inh 44.1 | tim10-1 confirm 40.8 | tim10 confirm 36.1
O=C(Nc1ccc(Cl)cc1)N(CCCN1CCOCC1)Cc1cccs1	none
O=C(CCc1nnc(CCCCc2ccccc2)o1)NCCN1CCOC1=O	none
Cc1ccc(Sc2nc(-c3ccccc3)nnc2C(F)(F)F)cc1	tim10-1 inh 40, TIM10 inh 41 | tim10-1 confirm 38 | tim10 confirm inactive
O=C(CCCn1c(=S)[nH]c2cc3c(cc2c1=O)OCO3)N1CCN(c2ncccn2)CC1	none
O=C(N/N=C/c1sc(N2CCCCC2)nc1-c1cccs1)C1CC1	tim10-1 inh 47, TIM10 inh 47, NALP1 yeast inh 31 | tim10-1 confirm 36 | tim10 confirm 36
CCN1CCN(CCCNC(=O)c2cc3cc4ccc(OC)cc4nc3o2)CC1	none
Cc1ncc(CO)c(/C=N/NC(=S)Nc2ccc(Cl)c(Cl)c2)c1O	tim10-1 inh 51.1, SKKanGAS inh 66.4, TIM10 inh 91.5 | tim10-1 confirm 33.3 | tim10 confirm 37.5
O=C(c1cccc2ccccc12)n1nnc2ccccc21	tim10-1 inh 66.5, TIM10 inh 58.7 (no result: PfHsp90 yeast 2, NALP1 yeast inh) | tim10-1 confirm 61.1 | tim10 confirm 72.7
O=C1N=C(c2ccccc2)S/C1=C\c1cccs1	none
COc1ccccc1/C=C/CN1CCCC(CCC(=O)NCc2ccccc2F)C1 (stereo not given)	tim10-1 inh 51.8, TIM10 inh 43.1 | tim10-1 confirm 35.6 | tim10 confirm inactive
S=c1nc(-c2ccc(Br)cc2)oc2c1CCCC2	none
CCC1CCCCN1S(=O)(=O)c1ccc2c(c1)CCN2C(=O)C1CCC1 (stereo not given)	tim10-1 inh 55, TIM10 inh 56 | tim10-1 confirm 45 | tim10 confirm 50
O=C(COc1ccccc1)NC(=S)N1CCc2ccccc21	tim10-1 inh 43, TIM10 inh 41 | tim10-1 confirm inactive | tim10 confirm inactive
CC(=O)c1ccc(NC(=S)NC2CCCC(C)C2C)cc1 (stereo not given)	tim10-1 inh 45, TIM10 inh 47 | tim10-1 confirm 43 | tim10 confirm 36
N/C(Cc1ccc([N+](=O)[O-])cc1)=N\OC(=O)Cc1ccc(Cl)cc1	tim10-1 inh 66, TIM10 inh 41 | tim10-1 confirm inactive | tim10 confirm 77
O=C(COc1cccc(C(F)(F)F)c1)Nc1ccc(S(=O)(=O)N2CCCC2)cc1	tim10-1 inh 50, TIM10 inh 68 (no result: SKKanGAS inh) | tim10-1 confirm 53 | tim10 confirm 51
NC(Cc1cccc2nsnc12)C(=O)O (stereo not given)	none
O=C(NC(=S)Nc1ccccc1N1CCCC1)c1cccc(F)c1	tim10-1 inh 52, TIM10 inh 52 | tim10-1 confirm inactive | tim10 confirm 48
Cc1ccc(C(C)NC(=O)c2c(-c3ccccc3)noc2C)cc1C (stereo not given)	none
N/C(=N\OC(=O)CC1CCCCC1)c1ccc(Cl)cc1	tim10-1 inh 42.2, TIM10 inh 44.0, NALP1 yeast inh 31.5 (no result: PfHsp90 yeast 2) | tim10-1 confirm 56.8 | tim10 confirm 34.3
Cc1ccc2nc(N3CCN(Cc4nnnn4Cc4ccccc4)CC3)c(C#N)cc2c1	tim10-1 inh 58, TIM10 inh 51 | tim10-1 confirm 54 | tim10 confirm inactive
Cc1ccnc(-n2c(CCN3C(=O)c4ccccc4C3=O)nc3ccccc3c2=O)c1	none
Cc1cc(NC(=O)c2ccccc2)ncc1NC(=O)c1ccco1	none
Cc1cc2nc3c(nc2cc1C)C1(C(=O)N(C)C)CCC3(C)C1(C)C (stereo not given)	none
Cc1onc(-c2ccccc2Cl)c1C(=O)O/N=C(\N)c1ccc([N+](=O)[O-])o1	tim10-1 inh 49.2, TIM10 inh 44.2 | tim10-1 confirm inactive | tim10 confirm 44.0
N/N=C(/Cc1nc2ccccc2[nH]1)c1ccc([N+](=O)[O-])cc1	tim10-1 inh 41.6, TIM10 inh 51.0 | tim10-1 confirm 50.5 | tim10 confirm 57.8
COc1cc2c(cc1OC)C(COc1ccc(F)cc1)NCC2 (stereo not given)	tim10-1 inh 43.2, TIM10 inh 44.8 | tim10-1 confirm 36.0 | tim10 confirm 41.7
CCC1CCCCN1C(=O)COC(=O)c1cc(=O)[nH]c2ccccc12 (stereo not given)	none (no result: SKKanGAS inh, NALP1 yeast inh)
COc1ccc(/C=C/C(=O)Nc2ccccc2)cc1S(=O)(=O)N1CCOCC1	none
Cc1cc(C)c(S(C)(=O)=O)c(Oc2cccc(Cl)c2)n1	none
CCOc1ccccc1N1CCN(Cc2cccc(OC)c2O)CC1	none
O=C(Nc1ccc(Cl)c([N+](=O)[O-])c1)ONC1=NCCCCC1	tim10-1 inh 78.1, TIM10 inh 54.1 | tim10-1 confirm 76.9 | tim10 confirm 46.0
O=C(NN1C(=O)/C(=C\c2cccnc2)SC1=S)C(c1ccccc1)c1ccccc1	tim10-1 inh 46, TIM10 inh 40 | tim10-1 confirm 39 | tim10 confirm inactive
O=C(NCCc1c[nH]c2ccccc12)c1ccc2c(c1)OCO2	none
CNC(=S)N(C)c1ccccc1	none
O=C(O)c1ccc2c(=O)n(-c3ccc(F)cc3)c(=S)[nH]c2c1	none
CN(C)CCCN(C(=O)CCc1ccccc1)c1nc2ccc(F)cc2s1	none
Cc1ccc(/C(N)=N/OC(=O)c2ccc3ccccc3c2)cc1	tim10-1 inh 54, TIM10 inh 55 | tim10-1 confirm 53 | tim10 confirm 66
COc1cc(C(=O)Oc2cc(N)n(S(=O)(=O)c3ccccc3)n2)cc(OC)c1OC	none
Cc1ccc(/C=N/n2c(-c3ccccc3)n[nH]c2=S)cc1	none
Cc1nn(C)c(C)c1NC(=O)Nc1ccc(Cl)c(Cl)c1	tim10-1 inh 60.2, TIM10 inh 40.2 | tim10-1 confirm 57.8 | tim10 confirm inactive
CCCCC[n+]1ccn(-c2nc3ccccc3nc2[N-]S(=O)(=O)c2ccc(C)cc2)c1	none
O=Cc1cccc(OC(=O)c2ccc(Cl)cc2Cl)c1	tim10-1 inh 42.0, TIM10 inh 45.1 (no result: PfHsp90 yeast 2) | tim10-1 confirm inactive | tim10 confirm inactive
CC(C)Cn1c2c(c(O)c(C(=O)Nc3nccs3)c1=O)CCCC2	tim10-1 inh 43, TIM10 inh 55 | tim10-1 confirm 39 | tim10 confirm inactive
CCOc1ccc(-c2nnc(N(CC)C(=O)C3CCC3)s2)cc1	tim10-1 inh 43, TIM10 inh 43 | tim10-1 confirm 31 | tim10 confirm 35
Cc1ccc(/C=C/C(=O)NN2CCN(C)CC2)cc1	none
COc1ccccc1C/C(N)=N/OC(=O)COc1ccc(C)cc1C	tim10-1 inh 48, TIM10 inh 43 (no result: NALP1 yeast inh) | tim10-1 confirm 42 | tim10 confirm 35
O=C(NC1CCCc2ccccc21)c1ccc(F)cc1F (stereo not given)	none
